# According to ChEMBL document CHEMBL1157539, “Thousands of chemical starting points for antimalarial lead identification” (Nature, 2010):
# Where “and” joins values, the source holds several entries; their conditions need not be identical. Equal values may be shown once.
# Columns and labels:
# Format in all cases: functional
# [1] = system: Plasmodium falciparum; test: GSK_TCMDC: Inhibition of Plasmodium falciparum 3D7 in whole red blood cells, using parasite LDH activity as an index of growth. Test compounds present at 2uM
# [2] = system: Plasmodium falciparum; test: GSK_TCMDC: Inhibition of Plasmodium falciparum Dd2 in whole red blood cells, using parasite LDH activity as an index of growth. Test compounds present at 2uM
# [3] = system: HepG2; test: GSK_TCMDC: Percent inhibition of human HepG2 cell line. Test compounds present at 10uM.
SMILES,Inhibition [1],Inhibition [2],Inhibition [3] [%]
COc1ccc(Cn2ncc3c4c(N)nc(N)nc4ccc32)cc1OC,94%,95%,68
Cc1ccc(C)c2c1[nH]c1ccc(C3=NCCN3)cc12.Cl,100%,0%,29
CC(=O)Oc1cc(C(=O)Nc2ccc(Cl)cc2)cc2ccccc12,88%,47%,16
CCCCCN1CCCC(NS(=O)(=O)c2ccc(C(=O)Nc3ccc(C(F)(F)F)cc3)cc2)C1.O=C(O)C(F)(F)F (stereo not given),98%,20%,41
OC(COCc1ccc(-c2ccccc2)cc1)CN1CCCCC1 (stereo not given),99%,75%,13
Cc1cc(N[C@@H](C)C(=O)Nc2ccccc2)nc(NCCc2ccc(F)cc2)n1.O=C(O)C(F)(F)F,100%,43%,33
CCCCCN1CCCC1CNS(=O)(=O)c1ccc(C(=O)Nc2cccc(C(F)(F)F)c2)cc1.O=C(O)C(F)(F)F (stereo not given),95%,0%,16
CNC(=O)c1cnc(Nc2ccc(OCC(O)CN(C)C)cc2)nc1Nc1cccc(Br)c1.O=C(O)C(F)(F)F (stereo not given),100%,100%,68
COc1ccc2cc(-c3nc(-c4c(Cl)cccc4Cl)[nH]c3-c3ccnc(NCCCN4CCN(C)CC4)c3)ccc2c1.O=C(O)C(F)(F)F,98%,80%,10
Cc1cccc2nc(-c3cccc(-c4ccc(NC(=O)Nc5ccc(F)c(F)c5F)cc4)c3)[nH]c12,100%,100%,61
COc1ccc(S(=O)(=O)N2CCC(NS(=O)(=O)c3ccc(F)cc3)CC2)cc1,80%,0%,3
CC1=NN(c2ccc(C)c(C)c2)C(=O)C1=NNc1cccc(-c2cccc(NC(=O)OC(C)(C)C)c2)c1O,94%,21%,39
CC1(C)N=C(N)N=C(N)N1c1cccc(C(F)(F)F)c1.Cl,95%,68%,60
CCOC(=O)CCCCOc1c(OC)cc(Cc2cnc(N)nc2N)cc1OC,95%,0%,0
CN1CCCCC1CCc1cc(C(=O)Nc2ccc(-c3ccc(O)cc3)cc2)ccc1O (stereo not given),91%,11%,6
CNCc1ccc(CN(C)c2nc(N)c3cc(OC)c(OC)cc3n2)cc1.O=C(O)C(F)(F)F,96%,3%,12
CNC(=O)c1cnc(Nc2ccc(OCC(O)CN(C)C)cc2)nc1Nc1cccc(OC(C)C)c1.O=C(O)C(F)(F)F (stereo not given),100%,100%,21
O=C(N[C@@H](CC1CCCCC1)C(=O)NC1CCCCC1)c1ccc(O)c(-c2cccc(C(F)(F)F)c2)c1,100%,95%,0
CCCN(CCC)C(=O)c1cc(C(=O)N[C@@H](Cc2ccccc2)[C@H](O)CNCc2cccc(C(F)(F)F)c2)cc(N2CCCCS2(=O)=O)c1,99%,74%,0
Cc1cc(C(=O)Nc2ccc(C)c(-c3nc(N(C(=O)c4ccc(F)c(C)c4)C4CCNCC4)nc4c3ccc(=O)n4-c3c(F)cccc3F)c2)ccc1F,99%,99%,4

SMILES,Inhibition [1],Inhibition [2],Inhibition [3] [%]
COc1cc(CS(C)(=O)=O)ccc1Nc1nccc(-c2c(-c3cccc(NC(=O)c4c(F)cccc4F)c3)nn3ccccc23)n1,92%,71%,46
CC(C)(C)C1CCC(C(=O)c2ccc3ccccc3c2O)CC1 (stereo not given),83%,63%,0
COc1ccccc1N1CCN(c2cccc(F)c2C#N)CC1,85%,59%,0
NC1=NC(c2ccccc2)(c2cccc(O)c2)C(=O)N1CCCc1ccccc1 (stereo not given),85% and 98%,38% and 93%,0
CS(=O)(=O)c1ccc(CCNCc2ccc(-c3ccc(CN(C(=O)c4cccc(C#N)c4)C4CCN(Cc5ccccc5)CC4)cc3)nc2)cc1.O=C(O)C(F)(F)F,96%,56%,20
CC(C)(C)c1ccc(CN2CCC(NC(=O)c3ccc(-c4cccc(F)c4)s3)CC2)cc1.O=C(O)C(F)(F)F,92%,24%,35
Cc1cc(NC(=O)Nc2ccc3nccc(N4CCN(C)CC4)c3c2)ccc1Br,100%,100%,31
COc1ccc2nccc([C@@H](O)CN3CCC(NCc4ccc(OC)c(NC=O)c4)CC3)c2c1,97%,0%,0
C[C@H](Nc1nc(C(Oc2ccccc2)c2ccccc2)nc2[nH]ncc12)c1ccccc1 (stereo not given in full),100%,56%,15
COc1ccc2nc(C)cc(Nc3ccc(Oc4ccc(Cl)c5ccccc45)c(Cl)c3)c2c1,100%,100%,83
COC(=O)c1ccccc1N1CCN(CCCCNC(=O)c2ccc(NC(=O)c3cc(Cl)cc(Cl)c3)cc2)CC1,100%,42%,20
Cc1cccc(-c2cccc(CNc3nc(NCCc4ccc(O)cc4)nc(N4CCNCC4)n3)c2)c1.O=C(O)C(F)(F)F,84%,0%,50
COc1ccc2nc3cc(Cl)ccc3c(NCCCN3CCNCC3)c2c1.Cl,100%,74%,18
CN(C)CCCn1c(C(=O)OC(c2ccccc2)c2ccccc2)cc2cc(OCc3ccccc3)ccc21,82%,85%,12
CN1CCN(Cc2cc3cc(NC(=O)/C=C/c4cccc(Cl)c4)ccc3s2)CC1.Cl,100%,72%,54
CC(=O)Nc1ccc(CN(C)C2CCN(c3cc(NC(=O)c4cccc(C)c4)ccn3)CC2)cc1.O=C(O)C(F)(F)F,94%,13%,0
CN1CCN(Cc2ccc(OCc3cccc(COc4ccc(CN5CCN(C)CC5)cc4I)c3)c(I)c2)CC1.Cl,92%,69%,93
Clc1cc(Cl)c2cc(CN[C@H]3CCC[C@@H]3CNc3nc4ccccc4[nH]3)[nH]c2c1,99%,58%,85
c1ccc(-c2nc(Nc3nc4ccccc4[nH]3)[nH]c2-c2ccccc2)cc1,96%,61%,14
COc1cc(F)c2nccc([C@@H](O)CN3CCC(NCc4cc5c(cc4F)OCCO5)CC3)c2c1,99%,45%,23

SMILES,Inhibition [1],Inhibition [2],Inhibition [3] [%]
CN(C)CCNC(=O)N1CCCN(c2ncnc3cc(-c4ccccc4)sc23)CC1.O=C(O)C(F)(F)F,96%,37%,5
CN1CCC(NCc2ccc(-c3cccc(-c4nc5ccccc5[nH]4)c3)cc2)CC1.O=C(O)C(F)(F)F,100%,96%,50
CCCCc1ccc(C(=O)NC2CCN(C[C@H](O)c3ccnc4ccc(OC)cc34)CC2)cc1,91%,22%,24
Cc1cccc2nc(-c3ccc(-c4ccc(C(=O)NCCc5cn(C)cn5)cc4)s3)[nH]c12,88%,8%,0
O=C(NCc1ccc(Cl)c(Cl)c1)c1ccc(-c2nc3ccc(Cl)cc3[nH]2)cc1,96%,22%,20
Cl.O=C(NCCCCN1CCC(O)(c2ccc(Cl)cc2)CC1)c1ccc(Br)cc1,82%,48%,41
CCCc1cc(OC)c(C[C@H]2c3cc(O)c(Cl)cc3CCN2C)cc1OC.Cl,97%,98%,0
O=C(Nc1cccc(CN2CCCN(CC3CCCCC3)CC2)c1)c1cc2ccccc2s1.O=C(O)C(F)(F)F,96%,15%,29
O=C(Nc1ccc(Cl)cc1)N1CCN(C2CCCCC2)CC1,93%,0%,17
C[C@H]1CN(Cc2cccc(-c3cc(CNC(=O)c4cccc(C(=O)c5ccc(Cl)c(Cl)c5)c4)ccc3F)c2)CCN1,85%,42%,40
CCC1(CC)N=C(N)N=C(N)C1c1ccc(Cl)c(Cl)c1.Cl (stereo not given),98%,20%,0
CC(=O)Nc1ccc(COc2ccc(Nc3ccnc4cc(-c5ccccn5)ccc34)cc2)cc1.Cl,99%,94%,99
Cc1cc(OCCCN2CCC(NS(=O)(=O)c3ccc(Cl)c(Cl)c3)CC2)c2ccccc2n1,96%,35%,11
COc1ccc(NC(=O)Nc2ccc(-c3ccncc3)c(C(F)(F)F)c2)cc1N1CCN(C)CC1,100%,62%,5
Cl.NC(=O)c1cccc(Nc2nccc(Nc3ccc(Oc4cccc5ccccc45)cc3)n2)c1,94%,22%,0
COc1ccc(S(=O)(=O)NC2CCN(CCNC(=O)Nc3cc(C)nc4ccccc34)C2)cc1 (stereo not given),88%,41%,0
CCOc1cc(C(=O)NCCCN2CCCCC2C)ccc1-c1nc2cc(Cl)ccc2[nH]1 (stereo not given),89%,0%,2
CN1CCCN(c2ccnc3cc4c(cc23)N(C(=O)c2ccc(Cl)cc2)CC4)CC1.Cl,100%,0%,0
CN(C)c1ccc(-c2cscc2C(=O)NC2CCCN(Cc3cccnc3)C2)cc1.O=C(O)C(F)(F)F (stereo not given),89%,70%,5
FC(F)(F)c1ccc2[nH]ccc(=NN=CC=Cc3ccccc3)c2c1,82%,9%,0
